Shown are actives, neighbours in structure and some others; about 2.9% of the full set was active somewhere.
Nrf2 block: Nrf2 pathway inhibition | A549 ARE-Fluc reporter, luciferase luminescence, 18-24 h | Potency, µM (top dose mostly 46 µM), for the others: at the highest dose activity change, negative = inhibition, hits mostly inhibitors | AID 504444 | hit rate 2.1% among 360,000; note: % is set by controls: 0 for no effect and ±100 for the full control effect; nearly all actives have a fitted effect of over 60% in size
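Concentration-response testing used A549 ARE_Fluc cells at 5000 cells/well. Following an 18-24 h compound incubation, viability was read by fluorescence (Ex 405/Em 525) and luciferase output by luminescence.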
ATXN viability: cell viability loss in ATXN counter-screen; S2 cells (HEK-293 line with an ATXN2-luciferase reporter) viability, CellTiter-Fluor protease fluorescence, 24 h; hit rate 0.49% among 400,000; Potency, µM (titrated, usually from 56.7 µM), actives largely listed as cytotoxic; note: nearly all actives have a fitted effect of over 40% in size
A549 viability: kills or reduces viability of A549 cells in Nrf2 counter-screen | A549 ARE-Fluc cells, CellTiter-Fluor viability, 18-24 h | Potency, µM (titrated, usually from 46 µM), inactives show at the highest dose activity change, negative = cytotoxicity, most hits filed as inhibitors | hit rate 0.16% among 390,000; note: % is set by controls: 0 for no effect and ±100 for the full control effect
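Cytotoxicity counterscreen: CellTiter-Fluor fluorescence was measured in A549 ARE_Fluc cells after 18-24 h of compound exposure in a concentration series. The subsequent BugLite luminescent read reports ARE-luciferase activity.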
ATXN2 expr inh: inhibitors of ATXN2 expression. HEK-293 ATXN2-luciferase reporter, luminescence, 24 h. Potency, µM (titrated, usually from 57 µM), for inactives: at the highest dose activity change, negative = inhibition, most hits filed as inhibitors. hit rate 0.72% among 360,000; note: % is set by controls: 0 for no effect and ±100 for the full control effect; nearly all actives have a fitted effect of over 55% in size
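ATXN2-luciferase reporter cells (luciferase flanked by upstream and downstream ATXN2 gene portions) were treated 24 h at 37 °C with compounds at up to 57 uM. SteadyGlo luminescence gave expression; GF-AFC fluorescence gave viability.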
Nrf2 ARE act: activators of Nrf2 (ARE) signaling; AREc32 ARE-luciferase reporter (MCF7-derived line), luminescence, 24 h; AID 624171; Potency, µM (series often up to 46.1 µM), for the others: at the highest dose activation, hits mostly activators; hit rate 0.31% among 410,000; note: % of control where 0% means no effect; nearly all actives have a fitted effect of over 65% in size
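Steps: seed AREc32_Fluc cells (1000/well, 5% FBS OPTI-MEM); incubate overnight at 37 deg C; add 23 nL compound; incubate 24 hr; add Steady-Glo; hold 30 min RT; read luminescence.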
Starred values were filed as active, the others as inactive; ! = not confirmed by another sample; [ ] = remark or other dose. Calls come from the whole dose curve; as a rule, active = well fitted curve in the direction sought with a large enough effect; inconclusive = small, poorly fitted or top-dose-only effect, or another doubt; inactive = no such curve, though single readings can be large; an effect the other way counts as inactive or inconclusive. Potency is the fitted concentration of half-maximal effect.

For CCOc1ccccc1NC(=O)c1nc(S(=O)(=O)Cc2cccc(C)c2)ncc1Cl the results were Nrf2 block inconclusive, ATXN viability 32µM*!, A549 viability -17%, ATXN2 expr inh -12% and Nrf2 ARE act 8%.
Cc1cc2oc(=O)cc(-c3ccccc3)c2c(C)c1-c1ccc(O)cc1 was read as Nrf2 block 16µM*, ATXN viability inactive, A549 viability -10%, ATXN2 expr inh -25% and Nrf2 ARE act 6%.
`COC(=O)c1c(-c2ccc(S(C)(=O)=O)cc2)sc2cc(OC)ccc12` gave Nrf2 block inconclusive, ATXN viability inactive, A549 viability 1%, ATXN2 expr inh 34% and Nrf2 ARE act 3%.
`COc1ccc(CNC(=O)C2CCN(C(=O)c3ccc(-n4ccc5ccccc54)s3)CC2)cc1` gave Nrf2 block 21µM*, A549 viability -25% and Nrf2 ARE act 3%.
`COc1cc(/C=C(\C#N)c2ccccn2)ccc1OCc1ccccc1Cl` gave Nrf2 block -19%, ATXN viability inactive, A549 viability 4%, ATXN2 expr inh 2% and Nrf2 ARE act -1%.
COc1ccc2cc(C(C)C(=O)Nc3cccc(S(=O)(=O)N(C)C)c3)ccc2c1 (stereo unspecified) was read as Nrf2 block 16µM*, ATXN viability inactive, A549 viability -21%, ATXN2 expr inh -9% and Nrf2 ARE act 4%.
For Cc1ccc(Cc2c(C3CCCCC3)nc3ccc(C)cn23)cc1 the results were ATXN viability 13µM*, ATXN2 expr inh 16µM* and Nrf2 ARE act 3%.
Screening Cc1cc2c(s1)c1cnn(Cc3cccc(C(F)(F)F)c3F)c(=O)c1n2C returned Nrf2 block -7% and A549 viability 0%.
`COc1ccc(Cn2ccnc2SCC(=O)NCc2ccccc2)cc1` gave A549 viability -4% and Nrf2 ARE act -1%.
For CCCCN(CCCC)C(=S)[S-].CCCCN(CCCC)C(=S)[S-].[Zn+2] the results were ATXN viability 8.9µM*.
COc1ccc(/C=C2\Cc3ccccc3C2=O)cc1OC was read as Nrf2 block 4%, ATXN viability inactive, A549 viability 1% and Nrf2 ARE act 0%.
`CCn1nc(C(=O)NNC(=O)c2ccccc2)c2ccccc2c1=O` gave Nrf2 block inconclusive, ATXN viability inactive, A549 viability 1%, ATXN2 expr inh 19% and Nrf2 ARE act 16µM*.
For Nc1nc(SCC(=O)Nc2cccc(C(F)(F)F)c2)n[nH]1 the results were Nrf2 block 18µM*, ATXN viability inactive, A549 viability 4%, ATXN2 expr inh -8% and Nrf2 ARE act 1%.
Screening CC1Cc2ccccc2N1C(=O)CSc1nnc(-c2ccccc2)c(-c2ccccc2)n1 (stereo unspecified) returned Nrf2 block 23µM*, ATXN viability inactive, A549 viability 0%[1.84 µM], ATXN2 expr inh -16% and Nrf2 ARE act 0%.
For Cc1ccc2c(CC(=O)Nc3c(C(=O)c4ccc(F)cc4)oc4ccccc34)coc2c1C the results were Nrf2 block inconclusive, A549 viability 1% and Nrf2 ARE act 11%.
Screening Cc1cccc(CNc2ncnc3ccc(-c4ccc5c(c4)OCCO5)cc23)c1 returned Nrf2 block 15µM*, ATXN viability inconclusive, A549 viability inconclusive, ATXN2 expr inh inconclusive and Nrf2 ARE act 4%.
For C/C(=N\Nc1nc(C)cc(-c2ccccc2)n1)c1ccccc1 the results were Nrf2 block -27%, ATXN viability inactive, A549 viability -7%, ATXN2 expr inh -33% and Nrf2 ARE act 3%.
Screening O=C(N/N=C/c1ccc([N+](=O)[O-])o1)C(=O)Nc1ccc(C(=O)O)cc1 returned Nrf2 block 5%, ATXN viability inactive, A549 viability -7%, ATXN2 expr inh 19% and Nrf2 ARE act 0%.

Source: PubChem (National Center for Advancing Translational Sciences (NCATS))
